# Most compounds without a hit are left out; they make up all but 21% or so of the library.
# Giardia FBPA inh-1: blocks Giardia fructose-bisphosphate aldolase activity; A8B2U2; purified Giardia FBPA; Potency, µM (top dose mostly 59.6 µM), hits mostly inhibitors; 0.71% of 290,000 active; AID 2451; further: nearly all actives have a fitted effect of over 55% in size
# Target sequence (A8B2U2 whole entry, looked up): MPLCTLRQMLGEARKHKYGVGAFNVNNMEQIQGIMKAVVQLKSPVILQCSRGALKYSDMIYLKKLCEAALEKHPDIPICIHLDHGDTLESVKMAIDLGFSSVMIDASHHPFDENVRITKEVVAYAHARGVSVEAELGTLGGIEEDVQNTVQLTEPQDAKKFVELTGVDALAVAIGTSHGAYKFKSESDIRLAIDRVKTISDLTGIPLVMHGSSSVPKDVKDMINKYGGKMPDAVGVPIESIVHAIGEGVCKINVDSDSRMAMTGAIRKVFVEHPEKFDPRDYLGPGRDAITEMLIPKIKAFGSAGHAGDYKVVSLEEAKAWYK
#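 40 nM FBPA preincubated 10 min at RT with compound (up to 57.5 uM final), then substrate plus GAPDH/TPI/NAD/arsenate coupling and diaphorase/resazurin added. Fluorescence read after 20 min at RT, 525/598 nm.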
# Cycloheximide cs: affects cycloheximide protein synthesis inhibition readout, counter-screen | cell reporter, cycloheximide protein synthesis inhibition counterscreen | max response, % | 12% of 300,000 active | AID 2314; in the data active means max response mostly above about 13%, no sharp cut-off; inactive means mostly below about 14%; further: read at 38.3 µM for the half of the compounds with a filed dose
# Shiga inhibitor: Shiga toxin inhibition; inhibition, % at 38.7 µM; Vero cells, Shiga toxin protein synthesis inhibition reporter; 9.2% of 290,000 active; in the data active means inhibition mostly above about 28%, no sharp cut-off; inactive means mostly below about 43%
# Pf growth 96h: inhibits malaria parasite growth, 96 h; 6.9% of 320,000 active; Potency, µM (series often up to 28.7 µM), actives largely listed as inhibitors; AID 504834; P. falciparum luciferase reporter growth, 96 h
#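 Cell-based qHTS: luciferase-tagged P. falciparum in erythrocytes (2% hematocrit, 0.05% parasitemia final) incubated with compounds for 96 hours, 37 C, 5% CO2; luciferase detection reagent then added and luminescence measured.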
# Pf growth 48h: inhibits P. falciparum growth in the first generation, 48 h. P. falciparum luciferase growth in erythrocytes, 48 h. Potency, µM (highest dose often 28.7 µM), actives largely listed as inhibitors. 5.9% of 310,000 active
#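 Compounds are pin-transferred into medium, infected erythrocytes (2% hematocrit, 0.1% parasitemia final) are added, and plates sit one parasite generation at 37 C in 5% CO2. Detection reagent is then added and luminescence measured.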
# NS1 function inh: inhibitors of influenza NS1 protein function | Potency, µM (highest dose often 46.1 µM) | 0.4% of 270,000 active; calls by dose curve; further: actives are rising curves; nearly all actives have a fitted effect of over 50% in size
#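 S. cerevisiae expressing influenza A NS1, grown in glucose, washed, then diluted 1:100 into pH 6.0 -URA galactose medium with 23 nl compound. Growth recovery read as OD600; NS1-free strain serves as control.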
# Giardia growth: inhibitors of Giardia lamblia growth | shares compounds with Giardia FBPA inh-1 | Giardia lamblia trophozoite growth inhibition | Potency, µM (doses to about 57.5 µM), actives largely listed as inhibitors | 5% of 1,500 active | AID 2785;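 further: trophozoites exposed to compound for 48 h at 37 °C; nearly all actives have a fitted effect of over 70% in size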
# Mammalian tox: toxic to mammalian cells in Giardia aldolase counter-screen; shares compounds with Giardia FBPA inh-1; AID 2786; mammalian cell viability counter-screen, qHTS; 4% of 1,500 active; Potency, µM (highest dose often 57.5 µM), hits mostly inhibitors;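 further: Chinese hamster ovary cells used as mammalian cytotoxicity surrogate; viability measured as cellular ATP by luminescence; compound exposure lasted 48 h before reading; nearly all actives have a fitted effect of over 60% in size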
# Giardia FBPA inh-2: confirmation of Giardia fructose-bisphosphate aldolase inhibitors | shares compounds with Giardia FBPA inh-1 | purified Giardia aldolase enzyme activity, qHTS | Potency, µM (titrated, usually from 57.5 µM), most hits filed as inhibitors | 5% of 1,500 active | AID 2787; further: nearly all actives have a fitted effect of over 45% in size
# Rabbit aldolase: rabbit FBP aldolase inhibition by Giardia aldolase hits; shares compounds with Giardia FBPA inh-1; Rabbit muscle FBPA enzyme inhibition, selectivity counter-screen; Potency, µM (doses to about 57.5 µM), actives largely listed as inhibitors; 4% of 1,500 active; AID 2794; further: nearly all actives have a fitted effect of over 60% in size
# Target sequence (P00883 whole entry, looked up): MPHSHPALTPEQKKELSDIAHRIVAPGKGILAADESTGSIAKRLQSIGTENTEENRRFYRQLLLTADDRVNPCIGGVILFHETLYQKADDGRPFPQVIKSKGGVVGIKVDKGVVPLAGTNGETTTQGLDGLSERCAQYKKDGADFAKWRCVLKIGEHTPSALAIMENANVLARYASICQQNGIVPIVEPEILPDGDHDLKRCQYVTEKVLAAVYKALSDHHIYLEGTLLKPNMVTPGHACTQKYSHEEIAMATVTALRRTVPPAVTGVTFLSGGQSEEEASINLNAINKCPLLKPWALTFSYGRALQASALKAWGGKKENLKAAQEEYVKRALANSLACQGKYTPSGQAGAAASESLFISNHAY
# GAPDH counter: GAPDH inhibition flagged for Giardia aldolase hits | Potency, µM (doses to about 57.5 µM), actives largely listed as inhibitors | shares compounds with Giardia FBPA inh-1 | GAPDH coupling enzyme counterscreen, biochemical, qHTS | 6% of 1,500 active; further: nearly all actives have a fitted effect of over 55% in size
# Numbers stand for hits; – = inactive; ? = inconclusive; · = no result shown; [ ] = another dose, or the depositor's remark. Unless noted, the call rests on the fitted dose curve; in most records, active means well fitted curve in the direction sought with a large enough effect; inconclusive means small, poorly fitted or top-dose-only effect, or another doubt; inactive means no such curve, though single readings can be large; an effect the other way counts as inactive or inconclusive.
SMILES,Giardia FBPA inh-1,Cycloheximide cs,Shiga inhibitor,Pf growth 96h,Pf growth 48h,NS1 function inh,Giardia growth,Mammalian tox,Giardia FBPA inh-2,Rabbit aldolase,GAPDH counter
COCCNc1nc2c(c(=O)n(Cc3ccc(OC)cc3)c(=O)n2C)n1C,–,–,–,–,–,–,·,·,·,·,·
COc1cc(OC)c(C2CC(=O)N3CN(C)CSC3=C2C#N)cc1OC (stereo unspecified),0.561µM,–,–,?,·,–,–,–,?,–,?
O=C(Nc1ccc(NC(=O)c2ccco2)cc1)c1ccc2c(c1)OCCO2,–,–,–,–,–,·,·,·,·,·,·
C/C(=N/Nc1nc(C)c(C)s1)c1cccc([N+](=O)[O-])c1,31.6µM,29.7,29.9,?,?,–,–[10.4 µM],–,–,–,–
COc1ccc(-c2csc(N(CCCN(C)C)C(=O)c3ccccc3F)n2)cc1,28µM,–,–,–,?,–,–,–,–,–,–
Cn1c(=O)c2c(nc(NNC(=O)C(F)(F)F)n2C)n(C)c1=O,17.7µM,–,–,–,–,·,–[10.4 µM],–,–,–,–
NC(N)=NS(=O)(=O)c1ccc(NC(=S)NC(=O)c2ccncc2)cc1,11µM,–,–,?,–,–,–[10.4 µM],–,–,–,–
O=C(O)c1cc(-c2ccc(Cl)cc2)n(-c2ccc(F)cc2)n1,–,–,–,?,–,–,·,·,·,·,·
CCOC(=O)c1c(NC(=O)c2cccs2)sc(C)c1CC,–,–,–,?,?,–,·,·,·,·,·
NC(c1ccccc1)c1cccnc1 (stereo unspecified),10µM,–,–,–,–,–,–,–,–,–,–
CC(=O)O[C@@]1(C(C)=O)CCC2C3C=C(Cl)C4=CC(=O)C5CC5[C@@]4(C)C3CC[C@]21C (stereo partly specified),–,·,·,·,·,·,·,·,·,·,·
CCN(C(=O)c1cc(S(=O)(=O)N2CCOCC2)cn1C)c1cccc(C)c1,12.6µM,–,–,?,–,–,–,–,–,–,–
Cc1ccc(N=Nc2c(O)ccc3n[nH]nc23)cc1,16µM,42,103,–,–,–,?,–,?,–,–
NS(=O)(=O)c1ccc(NC(=S)N2CCC(O)CC2)cc1,16µM,–,–,–,?,·,?,–,–,–,–
C=CC[C@@H]1C=C[C@H](O/N=C(\C)CCN2CCc3nc(-c4ccccc4)c(-c4ccccc4)cc3C2)[C@H](CO)O1,–[12.9 µM],·,·,·,·,·,·,·,·,·,·
O=C(CNCc1cccnc1)Nc1cc(C(F)(F)F)ccc1N1CCOCC1,7.92µM,–,–,?,?,–,?,–,–,–,–
Cc1cc(=O)[nH]c(SCC(=O)N2CCCc3ccccc32)n1,–,–,–,–,?,–,·,·,·,·,·
Cc1ccc(NC(=O)CN2C(=O)NC(C)(c3ccc(Cl)cc3)C2=O)cc1 (stereo unspecified),–,–,–,–,–,–,·,·,·,·,·
O=C(c1cc(C(F)(F)F)cc(C(F)(F)F)c1)N1CCC2(CCCN(Cc3nccs3)C2)CC1,–,·,·,·,·,·,·,·,·,·,·
CC(C)(C)C(=O)Oc1ccc2cc(-c3ccc4ccccc4n3)c(=O)oc2c1,–,–,–,–,–,–,·,·,·,·,·
COc1cc(/C=C(\C#N)c2nc3ccc(C)cc3[nH]2)c([N+](=O)[O-])cc1OC,–,–,–,?,?,–,·,·,·,·,·
C=CCN=C1NN=C(c2cc(C)n(CCOC)c2C)CS1,?,–,–,–,?,–,·,·,·,·,·
O=C(NCC1CCCO1)C1CC1(c1ccccc1)c1ccccc1 (stereo unspecified),–,–,–,–,–,–,·,·,·,·,·
Cn1ncc(Br)c1N1C(=O)CCC1=O,–,–,–,–,–,–,·,·,·,·,·
O=C(NC(=S)N1CCN(c2ccc(O)cc2)CC1)c1cccs1,12.6µM,23.6,83.9,?,–,–,–,–,–,–,–
SMILES,Giardia FBPA inh-1,Cycloheximide cs,Shiga inhibitor,Pf growth 96h,Pf growth 48h,NS1 function inh,Giardia growth,Mammalian tox,Giardia FBPA inh-2,Rabbit aldolase,GAPDH counter
O=C(CSC(=S)N1CCCC1)c1cc(Br)cc(Br)c1O,14µM,–,–,–,?,·,?,25µM,–,–,?
COc1cc(/C=N/n2c(=S)[nH]nc(C)c2=O)cc([N+](=O)[O-])c1O,16µM,–,–,15µM,–,–,?,–,–,–,–
O=C(NNC(=O)c1ccccn1)c1cccc([N+](=O)[O-])c1,9.98µM,–,–,–,13.1µM,·,?,?,–,–,–
CC(C)CO/N=C1/C[C@@H](O)[C@@H](O)[C@@H]2[C@@H]3C(=O)N([C@@H](C)c4ccccc4)C(=O)[C@H]3CC[C@@H]12,–[12.9 µM],·,·,·,·,·,·,·,·,·,·
CC(C)CCCC(C)C1CCC2C3CC(O)[C@@]4(O)CC(O)CC[C@@]4(C)C3CC[C@@]12C (stereo partly specified),–,·,·,·,·,·,·,·,·,·,·
CCCc1cc(=O)n2[nH]c(NC(=O)c3ccco3)nc2n1,16µM,–,–,?,–,–,?,–,–,–,–
CC(C)=C[C@H]1[C@@H](COC(=O)c2cc3c(cc2Cl)OCO3)C1(C)C,·,·,·,·,·,–,·,·,·,·,·
CC1(C)CC[C@]2(C(=O)O)CC[C@]3(C)C(=CCC4[C@@]5(C)CC[C@H](O)C(C)(C)C5[C@H](O)C[C@]43C)C2C1 (stereo partly specified),–,·,·,·,·,·,·,·,·,·,·
CCn1c(CSc2nnc(-c3cccnc3)n2-c2ccccc2C)nc2cc(C(=O)O)ccc21,7.9µM,–,–,–,–,?,–,–,?,–,–
Cc1cc2c(c(=O)o1)C1O[C@](CCCCN3C(=O)c4ccccc4C3=O)(Cc3cc(C#N)ccc31)O2,–[12.9 µM],–,–,?,?,?,·,·,·,·,·
NC(=O)c1ccc(-c2noc(-c3cccc(Cl)c3)n2)cc1,·,·,·,–,–,·,·,·,·,·,·
Cc1ccc(OCCNC(=O)CNC(=O)c2ccccc2Cl)cc1,·,·,·,–,–,·,·,·,·,·,·
O=C1C=C(c2cccc3c2sc2ccccc23)C[C@@H](c2ccc(F)cc2)C1,·,·,·,–,?,·,·,·,·,·,·
CCN1CCN(C(=S)c2ccc(O)cc2)CC1,8.89µM,–,–,–,–,–,–,–,–,–,–
O=C(NCc1ccco1)c1csc(Nc2ccccc2Cl)n1,–,–,–,–,–,–,·,·,·,·,·
CSCCC(NC(=O)c1ccccc1Cl)C(=O)N1CCCCC1 (stereo unspecified),·,·,·,–,–,·,·,·,·,·,·
COc1ccc(OC)c(C2CC(=O)N3CN(c4ccc(C)c(Cl)c4)CSC3=C2C#N)c1 (stereo unspecified),5µM,–,–,?,·,–,–[10.4 µM],–,?,?,–
O=c1[nH]c(=S)c2ncn(-c3ccccc3)c2[nH]1,9.98µM,–,–,?,–,–,–,–,–,–,–
Cc1ccc(S(=O)(=O)CCC(=O)Nc2ccc3nc(C)sc3c2)cc1,–,–,–,–,–,–,·,·,·,·,·
COc1ccc(C2C(C#N)=C(N)N(c3cccnc3)C3=C2C(=O)CC(C)(C)C3)cc1OC (stereo unspecified),14.1µM,–,–,?,–,·,–,–,–,–,–
CC(C)C[C@H](NC(=O)N1CCn2c1nc1ccccc12)C(=O)N[C@@H](Cc1ccccc1)C(=O)O,–,–,–,–,–,–,·,·,·,·,·
O=C(C1=C(O)C(=O)N(c2nccs2)C1c1ccccc1)c1cc2ccccc2o1 (stereo unspecified),16µM,44,59,–,–,–,–,–,–,–,–

# Assay outcomes from PubChem BioAssay.
